The results in this text go back to ChEMBL document CHEMBL4513216, “Probing the Open Global Health Chemical Diversity Library for Multistage-Active Starting Points for Next-Generation Antimalarials” (ACS Infect Dis, 2020).

Out of some 69,000 compounds screened, about 8,600 (12%) showed an effect of 50% or more. This excerpt belongs to a sample that is enriched for strong results.

The subject of this test is Plasmodium berghei. Put plainly: Screen against P. berghei liver stage (PbLuc), transformed with Luciferase, at 10uM. It counts as functional, HepG2. The conditions noted are these: tested at 10 uM.
Regarding `CN1CCCN(c2nccc(-c3cncnc3C3CCCCC3)n2)CC1`, the INHIBITION stood at 50.1%.

For `CN(C)c1nc2n(c(=O)n1)CCN2C(=O)Nc1ccc(Cl)cc1`, the INHIBITION was found to be -25.5%.

On to `COCCNC(=O)[C@H]1CC[C@@H]2[C@@H](CCN2c2ncc(F)cn2)O1`, for which the INHIBITION was 0.734%.

On to `COCCOCC1(CNCc2cccc(OC)c2)C[C@@H](O)[C@@H](O)C1` (some centres undefined), for which the INHIBITION is recorded as 12.4%.

As for `CC(C)CCC(=O)NC(C)c1nnc2n1CCCCC2` (centres undefined), the INHIBITION is reported as 53.8%.

`CC(C)Cc1cc(CNC(=O)c2cccc3c2OCC3)no1`: the INHIBITION was 52.6%.

As for `Cc1ccnc(C(=O)N2C[C@@H]3CN(S(C)(=O)=O)CCO[C@@H]3C2)c1`, the INHIBITION came to 48.2%.

Turning to `COC(=O)CN1CCC(C(F)(F)F)CC1`, the INHIBITION came to -8.9%.

Regarding `O=C1O[C@@H]2CN(Cc3ccncc3)C[C@@H]2N1CCCN1CCOCC1`, the INHIBITION is listed as -43.5%.

In the case of `CC(C)N1CCC(CC(=O)NC[C@H]2CCc3ccccc3O2)CC1`, the INHIBITION is listed as 7.4%.

Turning to `COc1ccc(-c2cn[nH]c2)cc1CNC1CCCC1`, the INHIBITION was determined as 9.04%.

`COc1ccc(C)cc1CN1CCC(c2cc3ncccc3cn2)CC1`: the INHIBITION was found to be 87.9%.

For the molecule `Cc1cccnc1NC(=O)NC(CCO)C(C)(C)C` (centres undefined), the INHIBITION is 28.3%.

As to `CN(C)C(=O)N1CC[C@@H](O)[C@@H]1Cc1ccccc1`, the INHIBITION turned out to be -14.7%.

`CC(CO)NC(=O)c1ccc2[nH]/c(=N\S(C)(=O)=O)sc2c1` (centres undefined): the INHIBITION is recorded as 4.93%.

Turning to `CC(C)CNC(=O)[C@H]1CCS(=O)(=O)[C@@H]2CN(CC(C)C)C[C@H]12`, the INHIBITION is 23.3%.

As for `O[C@H]1CN(c2nc(-c3ccccc3)no2)C[C@@H]1N1CCOCC1`, the INHIBITION worked out at -22.7%.

For the molecule `COc1cc(CN2CCCC[C@]3(C)NC(=O)CC[C@H]23)ccc1F`, the INHIBITION is on record as 23.9%.

For `C=C(C)CN1CCC(NC(=O)Nc2ccc(F)c(C(N)=O)c2)CC1`, the INHIBITION turned out to be 42.3%.

As to `CNC(=O)CN1CCO[C@H]2CN(C(=O)C3CC3)C[C@H]21`, the INHIBITION is reported as -8.85%.

As to `Cc1cc2c(N3CCC(N(C)Cc4nccs4)CC3)ncnc2s1`, the INHIBITION turned out to be 87.5%.

As for `Cc1nnsc1CN(C)Cc1ccc(C(=O)Nc2sccc2C#N)cc1`, the INHIBITION was 55.4%.

Regarding `Cc1nc[nH]c1CN1CCCC12CCN(c1ccccn1)CC2`, the INHIBITION worked out at 20.9%.

Regarding `CN(C)C(=O)COC[C@]12COC[C@H]1CN(C1CCCC1)C2`, the INHIBITION came out at 56.6%.

`CN(C)S(=O)(=O)N1CC[C@]2(C[C@H](OCc3ccncc3)CO2)C1`: the INHIBITION is 57.1%.

With `O=C(CN1CCOCC1)Nc1cc(C(F)(F)F)ccc1-n1cccc1`, the INHIBITION amounted to 42.6%.

Turning to `COc1ccc(COCC(O)CNC(=O)c2ccc(C#N)cc2)cc1` (centres undefined), the INHIBITION was found to be 46.2%.

Regarding `Cc1cc(N(C)C)nc(N2CCN(C(C)c3nc(C)no3)CC2)n1` (centres undefined), the INHIBITION came out at -71.2%.

Take `c1cc(-c2cn[nH]c2)ccc1CN1CCCCC1`: the INHIBITION is listed as 10.6%.

As to `CCC(CC)C(=O)N1CCN(Cc2cc(=O)c3ccccc3[nH]2)CC1`, the INHIBITION amounted to 33.4%.

Regarding `CCN(CC)c1ncc(Cl)c(C(=O)NC2CCC(O)CC2)n1` (centres undefined), the INHIBITION was 60.1%.

For `COCCC(=O)N1CC2(CCN(Cc3cccc(Cl)c3)CC2)C1`, the INHIBITION was determined as 15.9%.

With `CN1CCN(c2ccc(F)cc2NC(=O)NCc2ccon2)CC1`, the INHIBITION was determined as 51.6%.

As for `NC(=O)C1(CCCc2ccncc2)CCCN1` (centres undefined), the INHIBITION is given as 1.5%.

With `CO[C@@H]1CCN(S(=O)(=O)c2cn(C)cn2)[C@H]1Cc1cnn(C)c1`, the INHIBITION is listed as 49.1%.

Consider `CC(C)c1nnc2n1CC(CNCc1nc3ccccc3o1)CC2` (centres undefined), for which the INHIBITION is reported as 13%.

Turning to `Cc1cc(N2CCCC2)nc(CNS(=O)(=O)Cc2ccccc2)n1`, the INHIBITION was found to be 81%.

Regarding `CCN(CC)C(=O)CSc1nc2cc(C)nc-2c(O)n1Cc1ccco1`, the INHIBITION worked out at 26.7%.

Take `CCCc1n[nH]c(C2CN(C(=O)Cn3ccccc3=O)CCO2)n1` (centres undefined): the INHIBITION turned out to be 48.4%.

As for `Cc1oncc1C(=O)N1C[C@H](OCc2ccccn2)[C@H]2OCCC[C@H]21`, the INHIBITION is 15.4%.

With `CC(NC1CCN(CCc2ccncc2)CC1)c1cnn(C(C)C)c1` (centres undefined), the INHIBITION came out at 37.9%.

As to `CSCCN1CCC(NC(=O)OC(C)(C)C)CC1`, the INHIBITION is -19.7%.

For the molecule `O=C1CC(c2ccc3c(c2)OCO3)c2cnn(C3CCCC3)c2N1` (centres undefined), the INHIBITION is reported as 87.9%.

With `COc1cc(N2CCC3(CCCN3Cc3cnn(C)c3)CC2)ncn1`, the INHIBITION came to 13.7%.

Take `CN(Cc1ccc(Cl)s1)C(=O)Nc1ccc(N(C)C)nc1`: the INHIBITION came out at 58.8%.

`CN(C)c1cc2c(nn1)CCN(C(=O)C1CCCc3ccccc31)C2` (centres undefined): the INHIBITION is listed as 5.03%.

For `O=C(C1CC(F)(F)C1)N1CC[C@H]2OCC[C@@]2(COCC2CC2)C1`, the INHIBITION is reported as 39.3%.

Take `CSC(C)C(=O)N1CCCN(c2ncccc2C#N)CC1` (centres undefined): the INHIBITION is reported as 1.78%.

Consider `c1ccc(-n2nc(CNC3CCc4ncnn4C3)c3c2CCC3)cc1` (centres undefined), for which the INHIBITION stood at 33.25%.

For the molecule `CC(C)=CCN1C(=O)[C@@H]2CC[C@H]1CN(c1ncccc1F)C2`, the INHIBITION is on record as 12.7%.

For the molecule `CN(C)CCCNC(=O)c1cc(Cl)ccc1Cl`, the INHIBITION is 4.93%.

Consider `Cc1nc(C)c(C(=O)N2CCc3nc4c(C)csc4c(=O)n3CC2)s1`, for which the INHIBITION is on record as 39.7%.

On to `CCN(Cc1noc(CC(C)C)n1)Cc1cc2ccc(F)cc2[nH]c1=O`, for which the INHIBITION is given as -7.65%.

On to `CSCC(=O)N[C@H]1CC[C@H](Nc2nccc(-c3ccncc3)n2)C1`, for which the INHIBITION was 14.2%.
